ALDH1A1 block = inhibitors of human aldehyde dehydrogenase 1A1; P00352; Purified ALDH1A1, NADH fluorescence, propionaldehyde substrate; Potency, µM (highest dose often 75.3 µM), for inactives: top-dose activity, negative = inhibition, hits mostly inhibitors; 7.3% of 220,000 active; active means well fitted inhibition curve with a large enough effect, not every such curve was filed as active; inconclusive means small, poorly fitted or top-dose-only effect, or another doubt; inactive means no such curve, though single readings can be large or run the other way;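 further: potency means the concentration at half of the fitted maximal effect; plate controls were no enzyme wells and a reference inhibitor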
GoLoco inh red = inhibitors of human Gai1-RGS12 GoLoco interaction (red fluorophore). P63096. Gai1:RGS12 GoLoco peptide FP, rhodamine, 10 min. Potency, µM (series often up to 61.6 µM), for inactives: at the highest dose activity, negative = inhibition, actives largely listed as inhibitors. 0.44% of 230,000 active; active means well fitted inhibition curve with a large enough effect, not every such curve was filed as active; inactive means no such curve, though single readings can be large or run the other way; further: potency means the concentration at half of the fitted maximal effect; nearly all actives have a fitted effect of over 30% in size
Target sequence (P63096 whole entry, looked up): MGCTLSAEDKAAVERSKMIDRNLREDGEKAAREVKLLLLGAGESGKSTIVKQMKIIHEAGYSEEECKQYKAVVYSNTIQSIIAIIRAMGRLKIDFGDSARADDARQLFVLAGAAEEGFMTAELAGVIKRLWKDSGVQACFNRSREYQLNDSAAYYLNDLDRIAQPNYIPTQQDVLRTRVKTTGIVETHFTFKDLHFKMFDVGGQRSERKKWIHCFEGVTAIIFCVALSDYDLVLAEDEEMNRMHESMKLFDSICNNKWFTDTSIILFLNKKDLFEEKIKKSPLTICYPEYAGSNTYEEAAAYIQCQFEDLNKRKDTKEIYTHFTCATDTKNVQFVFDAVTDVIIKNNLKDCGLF
Sfp inh = blocks B. subtilis Sfp PPTase activity; Q9F4F7; Biochemical Sfp PPTase activity, qHTS; Potency, µM, for inactives: largest response in the series, negative = inhibition, actives largely listed as inhibitors; 3.5% of 310,000 active;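 further: the enzyme is Sfp with the accession as filed and its product quenches rhodamine fluorescence; potency means the concentration at half of the fitted maximal effect; 0% = enzyme reaction without inhibitor and -100% = no enzyme wells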
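Reaction rates are the 30-min fluorescence difference (ex 525, em 598 nm) in wells containing 15 nM Sfp, 5 uM rhodamine-CoA and 12.5 uM BHQ-2-YbbR at pH 7.6 with 10 mM MgCl2.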
NPSR antagonist = blocks cAMP signaling of the human neuropeptide S receptor. CHO-NPSR cells, cAMP TR-FRET, antagonist mode. Potency, µM (titrated, usually from 38.3 µM), without a hit: at the top dose activity change, negative = inhibition, usual class: inhibitors. 1% of 220,000 active. AID 1461; further: potency means the concentration at half of the fitted maximal effect; nearly all actives have a fitted effect of over 50% in size
Coupling enz = counter-screen for Giardia aldolase inhibitors: coupling enzyme system | activity change, negative = inhibition, % at 58.2 µM, hits read low | 0.67% of 290,000 active | AID 2472 | coupling enzyme system counterscreen, AmpLite Red fluorescence; in the data active means activity change below about -30%
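Activity here indicates interference with the coupling reaction, not aldolase inhibition. Compounds at 57.5 uM final met coupling enzymes for 10 min at RT; substrate and AmpLite Red detection followed, with a 525/598 nm fluorescence read after 20 min.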
KDM4E inh = blocks human JMJD2E demethylase activity; JMJD2E catalytic domain, FDH-coupled NADH fluorescence (FDH is formaldehyde dehydrogenase); 1.6% of 230,000 active; AID 2147; Potency, µM (highest dose often 57.1 µM), without a hit: at the highest dose activity change, negative = inhibition, actives largely listed as inhibitors; B2RXH2; active means well fitted inhibition curve with a large enough effect, not every such curve was filed as active; inconclusive means small, poorly fitted or top-dose-only effect, or another doubt; inactive means no such curve, though single readings can be large or run the other way;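 further: potency means the concentration at half of the fitted maximal effect; 0% = wells with enzyme and -100% = buffer wells without enzyme; nearly all actives have a fitted effect of over 50% in size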
Target sequence (B2RXH2 1-337 limits assumed): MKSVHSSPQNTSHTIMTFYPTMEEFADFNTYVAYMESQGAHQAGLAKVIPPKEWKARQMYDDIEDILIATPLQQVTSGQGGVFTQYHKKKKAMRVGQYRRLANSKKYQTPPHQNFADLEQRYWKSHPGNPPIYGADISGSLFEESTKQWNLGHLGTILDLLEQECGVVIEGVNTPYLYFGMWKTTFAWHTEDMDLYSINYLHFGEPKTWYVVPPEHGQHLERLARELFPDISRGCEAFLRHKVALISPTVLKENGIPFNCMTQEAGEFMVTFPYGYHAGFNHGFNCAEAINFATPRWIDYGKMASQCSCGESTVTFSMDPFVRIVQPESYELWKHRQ
An asterisk follows results filed as active; u = inconclusive; x = not tested or not shown; [ ] = another dose, or the depositor's remark. This is a sample that favours compounds with a hit; in the whole collection about 8.5% have one here. Unless noted, the call rests on the fitted dose curve; in most records, active means well fitted curve in the direction sought with a large enough effect; inconclusive means small, poorly fitted or top-dose-only effect, or another doubt; inactive means no such curve, though single readings can be large; an effect the other way counts as inactive or inconclusive. Unless noted, on the % scale 0 is the no-effect control and ±100 the full control effect.

SMILES | ALDH1A1 block | GoLoco inh red | Sfp inh | NPSR antagonist | Coupling enz | KDM4E inh
O=[N+]([O-])c1cccc(C=Nc2cc3c(cc2Br)OCCO3)c1 | u | 5.0% | -0.2% | 0.3% | -0.8 | u
CSc1ccc(/C=N/n2c(Cc3ccc(Br)cc3)n[nH]c2=S)cc1 | u | 29.8% | 17.8% | -37.0% | -2.0 | -11.5%
O=C(CC1C(=O)NCCN1Cc1cccc(F)c1F)NCCCC1CCCC1 (configuration not stated) | x | x | 3.4% | x | x | x
O=C(CC1C(=O)NCCN1Cc1c(F)cccc1Cl)NCCCOc1cccnc1 (configuration not stated) | x | x | 4.3% | x | -1.5 | x
CC(=O)c1ccccc1NCC(=O)Nc1ccc(C)cc1 | 12.6µM* | 9.5% | -10.9% | -4.9% | -4.8 | 3.5%
Cc1c(C(=O)c2ccccc2)c2ccccn2c1CCc1ccccn1 | 11.2µM* | 6.6% | -47.6% | -32.6% | -15.8 | u
COC(=O)CCC/C=C1/SCC(NC(=O)c2ccccc2)C1=O (configuration not stated) | 7.94µM* | 146.1% | u | 0.1%[46.1 µM] | 0.6 | u
O=C(O)CNc1nc(-c2ccccc2)nc2c1oc1ccccc12 | x | 6.6% | 29.0% | -27.4% | 11.3 | 3.7%
COC/C=C/C1=CC2=CC(=O)C(C)(OC(=O)c3cccs3)C(=O)C2=CO1 (configuration not stated) | 3.7% | 0.1% | -8.4% | x | -0.3 | 3.2%
COc1ccc(-c2noc(N3CCC(C(=O)NC(C)c4ccccc4)CC3)n2)cc1 (configuration not stated) | x | x | 0.0% | x | -4.6 | x
COc1ccccc1N1C(=O)CC(N2CCN(c3ccc(Cl)cc3)CC2)C1=O (configuration not stated) | x | x | 23.5% | x | 0.1 | x
CC(C)C[C@H](NC(=O)[C@H](CO)NC(=O)[C@@H]1CCCN1C(=O)[C@H](Cc1ccc(O)cc1)NC(=O)[C@H](CC(C)C)NC(=O)[C@H](CC(C)C)NC(=O)[C@@H]1CCCN1C(=O)[C@@H](NC(=O)[C@H](CO)NC(=O)[C@H](CO)NC(=O)[C@H](CO)NC(=O)[C@H](CO)NC(=O)[C@@H]1CCCN1C(=O)[C@@H](NC(=O)[C@@H](N)CO)C(C)C)[C@@H](C)O)C(=O)N[C@@H](C)C(=O)N[C@@H](CC(C)C)C(=O)N1CCC[C@H]1C(=O)N[C@@H](C)C(=O)N1CCC[C@H]1C(=O)O | x | x | 6.7% | x | 2.0 | x
Cc1nc2ccccc2c(=O)n1Cc1ccco1 | -2.6% | 10.2% | 8.3% | -8.3% | 3.5 | 13.6%
O=[N+]([O-])c1ccccc1/C=N/Nc1nnc(-c2ccccc2)c(-c2ccccc2)n1 | 0.282µM* | 3.6% | 21.7% | -18.3%[46.1 µM] | 1.3 | 2.6%
O=C(COc1ccccc1)NCC(=O)N/N=C/c1cccs1 | 22.4µM* | 11.7% | 8.6% | 7.4%[46.1 µM] | -1.6 | -8.3%
COc1ccccc1-c1noc(CCC(=O)Nc2ccccc2Cl)n1 | 28.2µM* | -11.0% | 10µM* | -7.3%[46.1 µM] | -3.4 | -24.3%
O=C(NCc1ccc(-n2cccc2)cc1)c1cccc(F)c1 | 15.8µM* | 14.0% | 7.0% | -10.2% | 1.5 | -5.7%
C/C(Cn1nnc([N+](=O)[O-])n1)=N\NC(=O)c1ccccc1O | 8.3% | 11.2% | -6.9% | -21.9% | -34.5* | -14.4%
Cn1c(SCC(=O)NC(=O)Nc2ccccc2)nnc1-c1ccncc1 | x | -0.9% | 17.6% | -6.9% | 3.4 | 4.6%
COc1cc(C(=O)NCCc2ccc3c(c2)OCCO3)ccc1OCC(=O)N1CCOCC1 | 22.4µM* | 33.8% | 13.7% | -18.4%[46.1 µM] | 1.5 | 1.6%
c1ccc2c(c1)OCC(c1csc3ncnc(N4CCCCC4)c13)O2 (configuration not stated) | -6.1% | -1.4% | -9.5% | u | 4.2 | -7.3%
COc1ccc(C(=O)CN2CCN(c3ccc(Cl)cc3)CC2)cc1OC | x | x | 79.4µM* | x | -2.1 | x
O=C(O)/C=C\C(=O)Nc1ccc(Oc2ccccc2)cc1 | 11.2µM* | 0.7% | 12.5% | 3.5%[46.1 µM] | 13.0 | -11.2%
Cc1cccc(/C=C2\CCC(=C3SCCCS3)C2=O)c1 | 8.91µM* | -8.4% | -15.0% | u | 0.0 | -3.2%
CCOc1ccc(-c2cc(CCCC(=O)N3CCN(c4ccc(OC)cc4)CC3)no2)cc1 | 20µM* | 5.6% | -6.4% | 13.4% | -12.8 | -2.9%
SMILES | ALDH1A1 block | GoLoco inh red | Sfp inh | NPSR antagonist | Coupling enz | KDM4E inh
COC(=O)CCCC[C@H]1SC[C@H]2NC(=O)N[C@]21O | -0.5% | -5.7% | 39.8µM* | -9.1%[46.1 µM] | -0.6 | -4.8%
CCn1c(SCC(=O)N2c3ccccc3Sc3ccccc32)nc2c1c(=O)n(C)c(=O)n2C | 11.2µM* | -9.9% | 3.6% | u | 2.8 | 6.3%
COc1ccc2ccccc2c1/C=C\C(=O)c1ccccc1 | 1.1%[13.5 µM] | -1.3%[14.2 µM] | x | x | x | x
Cn1nc(-c2ccccn2)nc2c(=O)n(C)c(=O)nc1-2 | x | -6.1% | 50.1µM* | 2.51µM* | -75.6* | 7.08µM*
CC(C)Cn1c(SCC(=O)N2CCCCC2)nc2ccccc2c1=O | 22.4µM* | 3.0% | -3.5% | -22.9%[46.1 µM] | 4.3 | -0.3%
CC(C)CCn1c(Sc2nc3ccccc3o2)nc2c1c(=O)[nH]c(=O)n2C | 11.2µM* | 4.9% | -6.5% | 32.3% | -4.6 | -25.9%
N#Cc1cc2c([nH]c1=S)CCCCCC2 | 10µM* | -23.6% | 10µM* | 11.0%[46.1 µM] | 10.9 | u
CCOP(=O)(OCC)C(NC(=O)c1cccs1)C(F)(F)F (configuration not stated) | u | 2.9% | -16.2% | 3.8% | -1.8 | u
N#Cc1nc(NCCCCO)nc(Nc2ccccc2)n1 | x | x | x | x | -0.1 | x
CN(C)C(=O)n1nnnc1Cc1ccc(-c2ccccc2)cc1 | 1µM* | -12.5% | 0.7% | x | 1.6 | x
COc1ccc2nc(NNC(=O)C3COc4ccccc4O3)sc2c1 (configuration not stated) | -10.8% | 1.9% | 79.4µM* | -15.3% | 5.5 | u
O=C(O)c1ccc2cc(-c3ccc(O)c(C45CC6CC(CC(C6)C4)C5)c3)ccc2c1 | u | 0.9% | -8.8% | x | 0.9 | u
CCN(CC)c1ccc(S(=O)(=O)N(CC)CC)cc1NC(=O)c1cccnc1 | u | 4.3% | 13.4% | -15.4% | -5.6 | -2.9%
COc1cc(/C=N/NC(=O)c2nc3ccccn3c2C)cc(OC)c1O | u | -25.0% | 1.0% | -7.5% | -3.2 | 5.9%
COc1ccc2c(c1)C(=O)[C@@H](OC(=O)N[C@H]1CCCc3ccccc31)[C@H](c1ccc(OC)c(Br)c1)O2 | 12.6µM* | 8.2% | 15.9% | x | -0.1 | -13.5%
CCOc1ccc(-c2n[nH]c(=S)c3ccccc23)cc1 | x | x | 3.4% | x | 2.3 | x
COc1ccccc1N1CCN(Cc2ccc(O)c3ncccc23)CC1 | -7.0% | -5.4% | -18.3% | 3.98µM* | -20.6 | 0.6%
CCOc1ccc(C=C2SC(=O)N(CCN)C2=O)cc1 | x | x | -8.5% | x | -1.8 | x
C/C(=N/NS(=O)(=O)c1ccc(C(C)(C)C)cc1)c1ccc2c(c1)OCO2 | x | x | -0.2% | x | -1.8 | x
C[n+]1cc[nH]c1SCC(=O)c1ccccc1 | 25.1µM* | -5.3% | -25.4% | 3.2%[46.1 µM] | 1.5 | 0.7%
CC(C)Cn1c(/C=C/c2ccco2)nc2ccccc21 | u | 62.5% | 35.5µM* | -11.7% | -2.4 | u
Cc1ccc(C)c(C(=O)CSc2nnnn2C(C)C)c1 | u | 3.4% | -19.9% | -13.1%[46.1 µM] | -0.8 | -4.2%
